From PubChem BioAssay AID1159580 (chemical genetic matrix, 2015)
Values joined by “and” are separate entries in the source; they are usually repeats but may differ in a detail not shown here. Equal values may be shown once. In all, about 5,500 compounds went through this assay and about 2,000 (36%) were called active. About 18% were inconclusive and are not listed. No stated cut-off is given here; in the data, active means normalized growth mostly below about 0.91 (no sharp cut-off); inconclusive means no clear call, values can overlap the other calls; inactive means mostly above about 0.92. The list shows a part of the results.

Assay: chemical genetic growth profiling, strain panel (AID 1159580);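 further: tested at 20 µM; growth read once vehicle control cultures reached saturation at 30 °C; 1 = growth at the plate median or of vehicle wells; lower values mean less growth of the strain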
Details: S. cerevisiae deletion strains, growth OD

Measured: normalized growth

CC(=O)O[C@H]1C[C@@H](O)C(C)(C)C2C[C@@H](OC(C)=O)[C@]3(C)C(CC[C@@]4(C)[C@H](c5ccoc5)OC(=O)C5OC543)[C@]21C (stereo partly specified)
inactive: locus YAL013W, strain DEP1, hits give low values 0.994 | locus YAL021C, strain ccr4, hits give low values 1.02 | locus YAL026C, strain drs2, hits give low values 1.01 | locus YAL030W, strain snc1, hits give low values 1 | locus YBL061C, strain skt5, hits give low values 1 | locus YBR009C, strain hhf1, hits give low values 0.997 | locus YBR021W, strain FUR4, hits give low values 1.03 | locus YBR023C, strain chs3, hits give low values 1.01 | locus YBR171W, strain sec66, hits give low values 1.01 | locus YBR229C, strain ROT2, hits give low values 0.948 | locus YBR231C, strain swc5, hits give low values 0.998 | locus YBR279W, strain paf1, hits give low values 0.999 | locus YCL011C, strain gbp2, hits give low values 0.999 | locus YCL016C, strain dcc1, hits give low values 0.997 | locus YCL029C, strain bik1, hits give low values 0.984 | locus YCL061C, strain MRC1, hits give low values 1.01 | locus YCL069W, strain vba3, hits give low values 1 | locus YCR088W, strain abp1, hits give low values 1.01 | locus YDL005C, strain med2, hits give low values 1 | locus YDL035C, strain GPR1, hits give low values 0.984 | locus YDL040C, strain nat1, hits give low values 1 | locus YDL074C, strain BRE1, hits give low values 0.952 | locus YDL101C, strain DUN1, hits give low values 0.986 | locus YDL185W, strain tfp1, hits give low values 0.97 | locus YDL192W, strain arf1, hits give low values 0.97 | locus YDR001C, strain nth1, hits give low values 1.01 | locus YDR069C, strain doa4, hits give low values 1.01 | locus YDR101C, strain arx1, hits give low values 0.973 | locus YDR137W, strain rgp1, hits give low values 1 | locus YDR159W, strain sac3, hits give low values 1.01 | locus YDR162C, strain NBP2, hits give low values 0.977 | locus YDR195W, strain ref2 0.985 | locus YDR297W, strain sur2, hits give low values 1.01 | locus YDR318W, strain mcm21, hits give low values 0.984 | locus YDR334W, strain swr1, hits give low values 1.01 | locus YDR335W, strain msn5, hits give low values 0.996 | locus YDR388W, hits give low values 1 | locus YDR392W, strain spt3, hits give low values 1.02 | locus YDR502C, strain sam2, hits give low values 1.01 | locus YEL003W, strain gim4, hits give low values 1 | locus YEL037C, strain rad23, hits give low values 0.997 | locus YEL061C, strain CIN8 (second series), hits give low values 1.01 | locus YER015W, strain faa2, hits give low values 1.01 | locus YER016W, strain bim1, hits give low values 1 | locus YER110C, hits give low values 0.97 | locus YER111C, strain swi4, hits give low values 1.02 | locus YER155C, strain BEM2 (second series), hits give low values 1.02 | locus YER155C, strain BEM2, hits give low values 1.02 | locus YER167W, strain BCK2, hits give low values 0.988 | locus YFR010W, strain ubp6, hits give low values 1.01 | locus YGL078C, strain dbp3, hits give low values 0.983 | locus YGL086W, strain mad1, hits give low values 0.997 | locus YGL167C, strain pmr1, hits give low values 0.999 | locus YGL173C, strain kem1, hits give low values 1.01 | locus YGL227W, strain vid30, hits give low values 1 | locus YGL240W, strain doc1, hits give low values 1 | locus YGL248W, strain PDE1, hits give low values 0.975 | locus YGL253W, strain hxk2, hits give low values 1.02 | locus YGR078C, strain PAC10, hits give low values 1 | locus YGR135W, strain pre9, hits give low values 1.03 | locus YGR229C, strain SMI1, hits give low values 0.976 | locus YGR252W, strain gcn5, hits give low values 0.966 | locus YHR013C, strain ard1, hits give low values 1.01 | locus YHR027C, strain rpn1, hits give low values 1.01 | locus YHR030C, strain SLT2, hits give low values 0.987 and 0.952 | locus YHR079C, strain IRE1 (second series), hits give low values 0.99 | locus YHR079C, strain IRE1, hits give low values 0.974 | locus YHR094C, strain hxt1, hits give low values 0.979 | locus YHR129C, strain ARP1, hits give low values 0.993 | locus YHR142W, strain chs7, hits give low values 0.999 | locus YHR200W, strain rpn10, hits give low values 0.99 | locus YIL066C, strain RNR3, hits give low values 0.957 | locus YIL073C, strain SPO22, hits give low values 1.04 | locus YIL125W, strain kgd1, hits give low values 0.983 | locus YIR030C, strain dcg1, hits give low values 0.992 | locus YJL092W, strain hpr5, hits give low values 1.01 | locus YJL095W, strain BCK1 (second series), hits give low values 1.01 | locus YJL095W, strain BCK1, hits give low values 1.03 and 1 | locus YJL115W, strain asf1, hits give low values 1 | locus YJL129C, strain trk1, hits give low values 1.01 | locus YJL134W, strain LCB3, hits give low values 0.978 | locus YJL154C, strain vps35, hits give low values 1 | locus YJL164C, strain tpk1, hits give low values 1.01 | locus YJL166W, strain qcr8, hits give low values 0.999 | locus YJL168C, strain set2, hits give low values 0.997 | locus YJL187C, strain SWE1 (second series), hits give low values 0.999
